Among the data in PubChem BioAssay (EPA / NIEHS) are outcome and AC50 values, retold here.

Assay [1] is described as follows: CCTE_Padilla_ZF_Score.General: CCTE's 144 Hour Post-fertilization zebrafish Assay Score for General Malformation, Padilla Lab (AID 2284411). The method, boiled down:
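Malformation, death and hatching were scored at 6 dpf by two blinded observers under a stereo microscope. Embryos were dosed singly from 6-8 hpf in sealed plates of 10% Hanks' at 26C and rinsed on 5 dpf; DMSO baseline.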

Assay [2] relates to SRY-box transcription factor 2 (SOX2) Protein Expression, Deisenroth Lab, SOX2 (gene 6657). Kind of assay: CCTE_Deisenroth_DEVTOX-GLR_Endo_SOX2: CCTE's DevTox GLR-Endo Assay Evaluation of SRY-box transcription factor 2 (SOX2) Protein Expression, Deisenroth Lab (AID 2284412; active = hit-call score of the fitted dose curve at least 0.9, where 1 is the maximum). An outline of the steps: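 Endpoint is percent SOX2-positive cells (SOX2+ count/total cells) minus 0.2% DMSO control, from high-content imaging of fixed, nuclear-stained RUES2-GLR cells. Dosing twice at 24 h intervals over 48 h differentiation, 1 nM–200 uM in 10 points.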

Each structure is given as a SMILES string. Results filed as inconclusive are left out. The source made the active and inactive calls. The calls were made as follows, unless noted: active = hit-call score of the fitted dose curve at least 0.9, where 1 is the maximum; inactive = score below 0.9.

For orientation: AC50 means the concentration at which the activity in the assay is half-maximal.

Regarding `CCC(C)OC(=O)N1CCCCC1CCO` (stereo not drawn), in assay [1], the compound was classed as inactive.

In the case of `COCCO`, in assay [1], the call was inactive.

For `CC(C)(c1ccc(O)cc1)c1ccc(O)cc1`, the AC50 in assay [2] was 64.4 µM (active).
